According to the supplement of paper PMC4894684:
Counter-ions that a name gives are not always drawn. ± gives the standard deviation of the averaged measurements.

System: Toxoplasma gondii RH (in HFF)
Test: parasite growth relative to the screen mean (all compounds = 100%); higher = less inhibition of parasite growth
Details: 5 µM; 72 h; oxygen 21 %
How it was run: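 Values give growth relative to the screen mean. The screen mean (all compounds) is set at 100%, and two screens were averaged. Compounds at 5 µM final were placed on confluent human foreskin fibroblasts, which were infected within 2 h with RH β-Gal–GFP Toxoplasma (MOI 1:5) and kept 72 h at 21% O2 before a CPRG β-Gal readout against in-plate standard curves.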

| SMILES | parasite growth [%] |
| --- | --- |
| O=c1cc(-c2cccc3c2Sc2ccccc2S3)oc(N2CCOCC2)c1 | 112 ± 15 |
| Nc1cc(N2CCCCC2)nc(N)[n+]1[O-] [Minoxidil] | 111 ± 13 |
| Cc1c(OCC(F)(F)F)ccnc1C[S+]([O-])c1nc2ccccc2[nH]1 (centres undefined) [Lansoprazole] | 124 ± 9.3 |
| Cc1c(C(=O)NN2CCCCC2)nn(-c2ccc(Cl)cc2Cl)c1-c1ccc(I)cc1 | 45.2 ± 3 |
| CCCCCCCC/C=C\CCCCCCCC(=O)NCc1ccc(O)c(OC)c1 [Olvanil] | 155 ± 38 |
| COc1cc2nc(N3CCN(C(=O)c4ccco4)CC3)nc(N)c2cc1OC [Prazosin hydrochloride] | 73.4 ± 17 |
| CNCCCCOc1ccccc1Cc1ccccc1 [Bifemelane hydrochloride] | 43.6 ± 3.2 |
| CN(C(=O)c1c(O)c2ccccc2n(C)c1=O)c1ccccc1 [Linomide] | 135 ± 4.5 |
| CC(=O)NCCc1c(Cc2ccccc2)[nH]c2ccccc12 [Luzindole] | 75.1 ± 29 |
| CN1[C@@H](CC(=O)c2ccccc2)CCC[C@H]1C[C@H](O)c1ccccc1 [Lobeline hydrochloride] | 179 ± 40 |
| CC1(C)CC(=O)C(C2C3=C(CC(C)(C)CC3=O)Oc3ccccc32)C(=O)C1 (centres undefined) | 127 ± 18 |
| N[C@H](C(=O)O)c1ccc(C(=O)O)c(O)c1 [(S)-4-Carboxy-3-hydroxyphenylglycine] | 143 ± 25 |
| CCOC(=O)[C@@H](C)Oc1cccc2c(=O)n(CC(=O)Nc3ccc4c(c3)OCCO4)ccc12 | 118 ± 12 |
| Nc1nc2c(nc(Br)n2[C@@H]2O[C@@H]3COP(=O)(O)O[C@H]3[C@H]2O)c(=O)[nH]1 [8-Bromo-cGMP, sodium salt] | 133 ± 26 |
| Cc1scc2c1N(C(=O)CN1CCN(C)CC1)c1ccccc1NC2=O [Telenzepine dihydrochloride] | 133 ± 26 |
| Cc1oncc1C(=O)Nc1ccc(C(F)(F)F)cc1 [Leflunomide] | 106 ± 61 |
| C/N=C(/NC#N)NCCSCc1csc(NC(=N)N)n1 [Tiotidine] | 122 ± 30 |
| CCCN(C/C=C/I)C1CCc2cccc(O)c2C1 (centres undefined) [8-Hydroxy-PIPAT oxalate] | 190 ± 23 |
| CCOC(=O)C1=C(COCCN)NC(C)=C(C(=O)OC)C1c1ccccc1Cl (centres undefined) [Amlodipine besylate] | 87.9 ± 30 |
| CC(=O)N[C@@H](Cc1c[nH]c2ccccc12)C(=O)OCc1cc(C(F)(F)F)cc(C(F)(F)F)c1 | 108 ± 52 |

| SMILES | parasite growth [%] |
| --- | --- |
| O=C(O)c1ccc(C=C2SC(=S)N(c3cccc(C(F)(F)F)c3)C2=O)cc1 | 109 ± 36 |
| NS(=O)(=O)C#Cc1ccccc1 [Pifithrin->m] | 123 ± 13 |
| CCCC[C@@H](C=O)NC(=O)[C@H](CC(C)C)NC(=O)OCc1ccccc1 [Calpeptin] | 19.9 ± 4.8 |
| N[C@@H](CSC(c1ccccc1)(c1ccccc1)c1ccccc1)C(=O)O [S-Trityl-L-cysteine] | 118 ± 8.6 |
| Cc1nc2sccn2c(=O)c1CCN1CCC(=C(c2ccc(F)cc2)c2ccc(F)cc2)CC1 [Ritanserin] | 123 ± 15 |
| COC(=O)[C@H]1[C@H]2C[C@@H]3c4[nH]c5cc(OC)ccc5c4CCN3C[C@H]2C[C@@H](OC(=O)c2cc(OC)c(OC)c(OC)c2)[C@@H]1OC [Reserpine] | 78.4 ± 47 |
| Nc1nc(F)nc2c1ncn2[C@@H]1O[C@H](CO)[C@@H](O)[C@@H]1O [Fludarabine] | 102 ± 10 |
| Cn1cnc2c(NCc3ccccc3)nc(NCCO)nc21 [Olomoucine] | 127 ± 7.9 |
| CCCCC#Cc1nc(NC)c2ncn([C@@H]3O[C@H](CO)[C@@H](O)[C@H]3O)c2n1 | 143 ± 8.2 |
| Oc1cc2c(cc1O)CN(C(=S)NCCc1ccc(Cl)cc1)CCC2 [Capsazepine] | 150 ± 30 |
| COc1ccc(CCCOC(Cn2ccnc2)c2ccc(OC)cc2)cc1 (centres undefined) | 95.6 ± 24 |
| CCCCCCCCc1ccc(-c2ccc(C(=O)O)cc2)cc1 | 111 ± 17 |
| COc1ccc(-c2nc(C(=O)N3CCN(C)CC3)sc2-c2ccc(OC)cc2)cc1 | 112 ± 21 |
| CCC(=O)NC1CCc2cccc(OC)c2C1 (centres undefined) | 84.3 ± 9.1 |
| NC1CCN(c2cccc(Cl)n2)CC1 | 141 ± 23 |
| COc1cc(OC)c(C(=O)CCCCN2CCC3(CC2)NC(=O)NC3=O)cc1NS(=O)(=O)c1ccc(C(F)(F)F)cc1 | 109 ± 11 |
| c1ccc(N2CCN(Cc3nc4ccccc4[nH]3)CC2)nc1 [ABT 724 trihydrochloride] | 98.1 ± 12 |
| COc1ccc(Br)cc1S(=O)(=O)NC(=O)/C=C/c1ccccc1Cc1ccc2ccccc2c1 | 125 ± 12 |
| COc1ccc2[nH]c(C(=O)c3ccccc3)cc2c1 | 38.5 ± 2.6 |
